The record followed here is PubChem BioAssay (Tox21).

Values without a mark were called inactive. Inconclusive results are not listed. Active and inactive are the calls of the source. Unless noted, the call rests on the fitted dose curve; in most records, active means well fitted curve in the direction sought with a large enough effect in the repeat runs; inconclusive means weak or mixed curves; inactive means no such curve, though single readings can be large; an effect the other way counts as inactive or inconclusive.

A short description of assay [1]: qHTS assay to identify small molecule agonists of the hypoxia (HIF-1) signaling pathway - cell viability counter screen (AID 1224844; calls by dose curve; further: nearly all actives have a fitted effect of over 50% in size). In outline: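 HRE-bla ME-180 cells in medium with 0.5% dialyzed FBS were preincubated 5 hrs at 37C, exposed to compounds for 17 hrs, then viability was read as CellTiter-Glo luminescence after 30 min at room temperature, in the reporter wells.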

Assay [2] is described as follows: qHTS assay to identify small molecule agonists of H2AX (AID 1224845; active means well fitted activation curve with a large enough effect in the signal ratio in the repeat runs, not every such curve was filed as active; the % refers to the signal ratio; further: potency means the concentration at half of the fitted maximal effect). The gist of the method:
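Wild-type CHO-K1 cells plated overnight, then exposed 3 hr at 37C to compounds at 15 concentrations (0.76% DMSO). Lysed, then HTRF anti-pH2AX(S139)-cryptate/anti-H2AX-d2 detection after 24 hr at room temperature; emissions 665 and 620 nm.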

Assay [3] is described as follows: qHTS assay to identify small molecule agonists of the hypoxia (HIF-1) signaling pathway (AID 1224846; active means well fitted activation curve with a large enough effect in the signal ratio in the repeat runs, not every such curve was filed as active; the % refers to the signal ratio). The gist of the method: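 HRE-bla ME-180 cells (beta-lactamase reporter under hypoxia response element) were plated at 2,000 cells/well in medium with 0.5% dialyzed FBS, rested 5 hrs, then given compounds in DMSO for 17 hrs at 37C, 5% CO2. Reporter induction was read with CCF4-AM FRET substrate.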

Assay [4] is described as follows: qHTS assay to identify small molecule agonists of H2AX - cell viability counter screen (AID 1224847; calls by dose curve; further: top concentration of the series differs between compounds; nearly all actives have a fitted effect of over 30% in size). The gist of the method: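 CHO-K1 cells plated overnight at 37C, then exposed 3 h at 37C to compounds at 15 concentrations (0.76% DMSO final). Viability by CellTiter-Glo luminescence after 30 min at room temperature.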
Assay [5] in a line: qHTS RealTime-Glo MT Cell Viability Assay in HepG2 cells - 24 hour (AID 1224867). Further: nearly all actives have a fitted effect of over 50% in size. In outline:
(§1)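 Tox21 10K library screened in qHTS format on HepG2 cells carrying RealTime-Glo reagents. Compounds were added after a 5 h preincubation, and the luminescent signal from continuous culture was measured repeatedly during 40 h treatment.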

The nature of assay [6]: qHTS RealTime-Glo MT Cell Viability Assay in HEK293 cells - 32 hour (AID 1224868). Further: top concentration of the series differs between compounds; nearly all actives have a fitted effect of over 50% in size. The gist of the method: (§2)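 Luminescence generated by NanoLuc from substrate produced by living HEK293 cells served as the viability signal. Each value reflects the reading at its stated time point during continuous 40 h compound exposure at 37 C.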
Assay [7] in a line: A CellTox Green Cytotoxicity Assay to monitor cytotoxicity in HEK293 cells - 0 hour (AID 1224869). Further: nearly all actives have a fitted effect of over 50% in size. In outline:
(§3)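 HEK293 cells premixed with CellTox Green dye were seeded at 600 cells/well and left 5 h at 37 C/5% CO2 before pin transfer of 23 nL compound in DMSO. Fluorescence from dye bound to dead-cell DNA was read during 40 h treatment.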

The nature of assay [8]: qHTS RealTime-Glo MT Cell Viability Assay in HepG2 cells - 40 hour (AID 1224870). Further: nearly all actives have a fitted effect of over 50% in size. The gist of the method: (§4)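 HepG2 cells mixed with RealTime-Glo MT reagents (NanoLuc plus cell-permeant prosubstrate) were seeded at 600 cells/well, incubated 5 h at 37 C/5% CO2, then pinned with compounds in DMSO; nonlytic luminescence tracked viability during 40 h treatment.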
Assay [9] is described as follows: A CellTox Green Cytotoxicity Assay to monitor cytotoxicity in HEK293 cells - 40 hour (AID 1224871). Further: nearly all actives have a fitted effect of over 45% in size. Further: potency means the concentration at half of the fitted maximal effect. The gist of the method:
as §3

Assay [10] in a line: qHTS RealTime-Glo MT Cell Viability Assay in HEK293 cells - 16 hour (AID 1224872). In outline:
as §2

Assay [11] can be described thus: qHTS RealTime-Glo MT Cell Viability Assay in HepG2 cells - 8 hour (AID 1224873). Further: nearly all actives have a fitted effect of over 55% in size. The gist of the method:
as §4

A short description of assay [12]: qHTS RealTime-Glo MT Cell Viability Assay in HEK293 cells - 40 hour (AID 1224874). Further: nearly all actives have a fitted effect of over 50% in size. The conditions noted are these: RealTime-Glo luminescence; max response: stronger effect = lower value. The gist of the method:
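HEK293 cells mixed with RealTime-Glo reagents (NanoLuc plus cell-permeant prosubstrate) at 600 cells/well, preincubated 5 h at 37 C/5% CO2, then given 23 nL compound in DMSO. Nonlytic luminescence from viable cells was read at 0, 8, 16, 24, 32 and 40 h.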

Assay [13] in a line: A CellTox Green Cytotoxicity Assay to monitor cytotoxicity in HEK293 cells - 24 hour (AID 1224875). Further: nearly all actives have a fitted effect of over 45% in size. Further: potency means the concentration at half of the fitted maximal effect. In outline: as §3
Assay [14] in a line: A CellTox Green Cytotoxicity Assay to monitor cytotoxicity in HepG2 cells - 16 hour (AID 1224876). Further: nearly all actives have a fitted effect of over 45% in size. Further: potency means the concentration at half of the fitted maximal effect. The gist of the method:
(§5)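 HepG2 cells were seeded together with the CellTox Green dye at 600 cells/well, left 5 h at 37 C/5% CO2, then given compounds in DMSO. Fluorescence from dye bound to dead-cell DNA was read repeatedly over 40 h of treatment at 37 C.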

Assay [15] in a line: qHTS RealTime-Glo MT Cell Viability Assay in HepG2 cells - 32 hour (AID 1224877). Further: nearly all actives have a fitted effect of over 55% in size. The gist of the method: as §1
The nature of assay [16]: A CellTox Green Cytotoxicity Assay to monitor cytotoxicity in HepG2 cells - 24 hour (AID 1224878). Further: nearly all actives have a fitted effect of over 45% in size. The gist of the method: as §5
The nature of assay [17]: A CellTox Green Cytotoxicity Assay to monitor cytotoxicity in HepG2 cells - 40 hour (AID 1224879). Further: nearly all actives have a fitted effect of over 40% in size. The gist of the method:
as §5

Assay [18] in a line: qHTS assay to identify small molecule agonists of the estrogen related receptor (ERR) signaling pathway from Tox21 library (AID 1224849; calls by dose curve; further: nearly all actives have a fitted effect of over 15% in size). Conditions: ERR reporter cell line, ONE-Glo luciferase, 18 h; at 92.4 µM (top of the series) unless noted. In outline:
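ERR reporter cell line (NTP) seeded, rested 6 h at 37 C/5% CO2, then pinned with Tox21 compounds in DMSO. After 18 h at 37 C, ONE-Glo luciferase luminescence was read following 30 min at room temperature.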

Assay [19] can be described thus: qHTS assay to identify small molecule antagonists of the estrogen related receptor (ERR) signaling pathway from Tox21 library (AID 1224848). Further: nearly all actives have a fitted effect of over 50% in size. In outline:
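Screening used an ERR reporter line supplied by NTP, exposed for 18 h at 37 C to library compounds delivered in DMSO. Signal was luciferase luminescence developed with ONE-Glo at room temperature for 30 min.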
On the % scale 0 is the no-effect control and ±100 the full control effect.

On to `C[C@@H](N)C(=O)O`, for which the Potency entry in assay [1], in [2], in assay [4], in [5], in [6] and in assay [7] was “inactive” in each case. The Potency result in [8], in assay [9], in assay [10], in [13], in [14] and in assay [15] was “inactive” throughout. The Potency result in assay [16] and in assay [17] was “inactive” in each case. For the same compound, the result in assay [3] and in assay [11] was inactive. Further, the max response in assay [12] was 1.04%.

`CCOC(=O)COc1ccc2c(c1)CC(NCC(O)c1cccc(Cl)c1)CC2` (stereo unspecified): the Potency entry in assay [1], in [2], in [5], in assay [6], in assay [7] and in assay [8] was “inactive” throughout. In addition, the Potency result in [10] and in assay [15] was “inactive” in each case. Moreover, the outcome in assay [3] and in [11] was inactive. Besides, in assay [18], the activity change, positive = activation is -15.6%. The max response in assay [12] was -17.8%. Also, the Potency in [14] is 44 µM (active).

For `CCCCCCOc1ccc(N)cc1`, the Potency result in assay [1], in assay [19], in [5], in assay [7], in assay [8] and in assay [14] was “inactive” throughout. Besides, the Potency entry in [15] is “inactive”. Further, the Potency in [2] was 56.6 µM (active); in assay [9], 43.6 µM (active); in [13] it was 49 µM (active). Moreover, the result in [3] was inactive. Further, in assay [18], the activity change, positive = activation is 2.67%.

Turning to `CCCCCCCOC(=O)CCC`, the Potency entry in assay [1], in assay [2], in assay [19], in assay [5], in [6] and in assay [7] was “inactive” in each case. The Potency entry in assay [8], in [9], in assay [10], in [13], in assay [14] and in assay [15] was “inactive” each time. Moreover, the Potency entry in [16] and in assay [17] was “inactive” in each case. Further, the compound was called inactive in assay [3] and in [11]. Also, in [18], the activity change, positive = activation is -0.487%. In assay [12], the max response was 4.56%.

Regarding `O=CCCc1ccccc1`, the Potency result in assay [1], in assay [2], in [4], in [5], in assay [6] and in assay [7] was “inactive” in each case. Further, the Potency result in assay [8], in assay [9], in [10], in assay [13], in assay [14] and in assay [15] was “inactive” in each case. Besides, the Potency entry in assay [16] and in assay [17] was “inactive” each time. Besides, the compound was called inactive in assay [3]. In addition, the activity change, positive = activation in assay [18] was 7.2%. The max response in assay [12] is 4.45%.

As to `COc1ccc(S(=O)(=O)Nc2nnc(CC(C)C)s2)cc1`, the Potency result in assay [1], in assay [2], in assay [4], in assay [5], in assay [6] and in [7] was “inactive” each time. Besides, the Potency result in [8], in [9], in assay [10], in assay [13], in assay [14] and in assay [15] was “inactive” each time. Also, the Potency result in [16] and in assay [17] was “inactive” in each case. Moreover, the compound was classed as inactive in assay [3] and in [11]. Moreover, the max response in assay [12] was 6.93%.

As for `CCCCN1C[C@H](O)[C@@H](O)[C@H](O)[C@H]1CO`, the Potency entry in [1], in [2], in assay [4], in assay [5], in assay [7] and in assay [8] was “inactive” throughout. In addition, the Potency entry in assay [9], in assay [10], in [13], in assay [14], in [15] and in assay [16] was “inactive” throughout. The Potency entry in assay [17] was “inactive”. The result in assay [11] was inactive. In assay [12], the max response is 5.15%.

On to `CC(CNC1CCCCC1)OC(=O)c1ccccc1` (stereo unspecified), for which the Potency result in assay [1], in assay [2], in assay [4], in assay [19], in assay [5] and in assay [6] was “inactive” throughout. Besides, the Potency result in assay [7], in assay [8], in assay [9], in [10], in assay [13] and in [14] was “inactive” in each case. Further, the Potency entry in assay [15], in [16] and in [17] was “inactive” each time. For the same compound, the outcome in assay [11] was inactive. Further, the max response in [12] is -9.26%.
